Experimental data as given in PubChem BioAssay AID651813 (National Center for Advancing Translational Sciences (NCATS), 2012).
Among all 2,100 compounds or so, about 1,100 (52%) were called active. Roughly 27% stayed inconclusive and do not appear here. So high a share suggests a set chosen from earlier hits. Some of the results follow. Unmarked numbers belong to inactive results. The call rests on the fitted dose curve; in most records, active means well fitted inhibition curve with a large enough effect; inconclusive means small, poorly fitted or top-dose-only effect; inactive means no such curve, though single readings can be large or run the other way.

Molecular target: DNA dC->dU-editing enzyme APOBEC-3G (Homo sapiens) (UniProt Q9HC16)
Sequence (Q9HC16 whole entry, looked up): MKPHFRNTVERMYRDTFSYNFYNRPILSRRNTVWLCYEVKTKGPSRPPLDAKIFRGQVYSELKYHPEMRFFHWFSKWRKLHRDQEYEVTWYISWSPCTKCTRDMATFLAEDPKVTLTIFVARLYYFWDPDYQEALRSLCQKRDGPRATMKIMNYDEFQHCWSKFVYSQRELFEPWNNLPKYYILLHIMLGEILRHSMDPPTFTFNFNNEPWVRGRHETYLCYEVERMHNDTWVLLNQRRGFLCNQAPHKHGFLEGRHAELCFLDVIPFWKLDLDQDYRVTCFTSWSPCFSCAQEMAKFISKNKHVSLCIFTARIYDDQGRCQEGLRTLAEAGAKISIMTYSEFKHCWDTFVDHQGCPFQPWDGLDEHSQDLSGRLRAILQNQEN
Assay: qHTS for inhibitors of Vif-A3G interactions: Cherry picks counterscreen;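 further: hits raise yellow fluorescence by blocking Vif-driven A3G-eYFP degradation; nearly all actives have a fitted effect of over 70% in size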;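 on max response: max response given as percent of control signal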
Conditions: HeLa A3G-eYFP + Vif (tagged APOBEC3G with the HIV-1 protein that degrades it), eYFP fluorescence, 24 h
Method in brief: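 HeLa cells stably expressing A3G-eYFP and Vif were treated for 24 h at 37 deg C with compounds at several concentrations; yellow fluorescence (Ex 488 nm, Em 500-530 nm) read by Acumen Explorer, MG132 as positive control.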
Potency means the concentration at half of the fitted maximal effect.

SMILES | max response | Potency
COC(=O)c1sc2cc([N+](=O)[O-])cc(SCC(C)C)c2c1N | – | 8.2 µM (active)
Cc1ccc(C(=O)c2cc([N+](=O)[O-])ccc2N2CCOCC2)cc1C | – | 0.994 µM (active)
CCOc1ccccc1C1NC(=O)c2ccccc2N1 (stereo unspecified) | – | 2.5 µM (active)
O=C(Nc1ncc(Cc2ccc(SC(F)F)cc2)s1)c1ccccc1 | – | 1.98 µM (active)
O=C(N/N=C/c1cccc2ccccc12)c1cc2ccccc2o1 | – | 9.94 µM (active)
N#Cc1ccc(-c2ccco2)nc1SCc1ccccc1 | -26% | –
CN(C)c1ccc(/C=C/c2nccc3ccccc23)cc1 | – | 13 µM (active)
COc1cc2c(cc1OC)CN(C(=O)c1ccc3nc[nH]c3c1)CC2 | – | 14 µM (active)
CCOC(=O)c1ccc(NC(=O)CSc2nc(-c3ccc(F)cc3)cc(C(F)(F)F)c2C#N)cc1 | – | 9.2 µM (active)
Cc1ccc(-c2nc3sc(C#N)c(N)n3c(=O)c2C#N)cc1 | – | 25.9 µM (active)
CS(=O)(=O)Nc1ccc(C2=NN(S(=O)(=O)c3ccccc3)C(c3cccs3)C2)cc1 (stereo unspecified) | – | 20.6 µM (active)
Cn1c(=O)c2cc(NC(=O)Cc3cccc4ccccc34)ccc2n1-c1ccccc1 | – | 11.2 µM (active)
COc1cccc(/C(O)=C/c2nc3ccc(C(=O)NCCc4ccc(Cl)cc4)cc3[nH]c2=O)c1 | – | 20.6 µM (active)
O=C1NC(c2cccc(Cl)c2)Nc2ccccc21 (stereo unspecified) | – | 12.5 µM (active)
COc1cccc(CNCCSc2nnnn2C)c1OCc1ccc(F)cc1 | 2.02% | –
CN1CCC(OC(=O)c2cc3cc(Cl)cc(Cl)c3oc2=O)CC1 | 17.4% | –
CC[n+]1cc(C)ccc1/C=C/c1ccc(N(C)C)cc1 | – | 17.7 µM (active)
CC(C)(C)c1ccc(Oc2ccc(NC(=O)c3ccccc3C(=O)O)cn2)cc1 | 6.3% | –
COc1ccc(-c2n[nH]c(C)c2-c2ccc(OC)c(OC)c2)c(O)c1 | – | 17.7 µM (active)
Cc1sc2ncnc(SCC(=O)NC(C)(C)C)c2c1C | -17.9% | –
CCN1C(=S)SC(=O)C1=C1C=C(C)N(Cc2ccco2)C(C)=C1 | – | 15.8 µM (active)

SMILES | max response | Potency
Cc1ccc(-c2nc3ncccc3o2)cc1NC(=O)c1ccc([N+](=O)[O-])o1 | 3.91% | –
O=C(CCc1ccccc1)Nc1ccc(Cl)cn1 | – | 7.9 µM (active)
COc1ccc(S(=O)(=O)Nc2cc(Sc3ncn[nH]3)c(O)c3ccccc23)cc1 | -11.5% | –
CCC1CCCCN1CCCNC(=O)c1ccc2c(c1)N(Cc1ccccc1F)C(=O)c1ccccc1S2(=O)=O (stereo unspecified) | – | 4.61 µM (active)
CSc1ccccc1NC(=O)COC(=O)/C=C/c1ccco1 | -23.9% | –
CCCCCCN1C[C@H](O)[C@@H](n2cc(COC(=O)c3ccccc3)nn2)C[C@@H]1c1ccc(C)cc1 | 4.43% | –
Cc1ccc(S(=O)(=O)N2CCN(C(=O)CSC(=S)N3CCCC3)CC2)c(C)c1 | -17.2% | –
Cc1cccc2cc3c(N)c(C(=O)N4CCOCC4)sc3nc12 | – | 8.2 µM (active)
Cc1cc(=O)oc2cc(OCC(=O)N3c4ccccc4CC3C)ccc12 (stereo unspecified) | – | 4.44 µM (active)
C/C(CC(=O)NCc1ccc(Cl)cc1)=N\NC(=O)COc1ccc(C)cc1Br | – | 14 µM (active)
CCOC(=O)c1c(Nc2ccc(Cl)cc2)sc(/C=C2\C=Nc3ccccc32)c1O | – | 20.6 µM (active)
COC(=O)CCS(=O)(=O)c1nc(-c2ccccc2)cc(C(F)(F)F)n1 | – | 12.5 µM (active)
CN(C)c1ccc(/C=C/c2ccnc3ccccc23)cc1O | – | 20.6 µM (active)
O=C(COC(=O)C12CC3CC(CC(Cl)(C3)C1)C2)N1CCCCC1 | -19.2% | –
COc1ccc(NC(=O)CSc2ccc3c4c(cccc24)C(=O)c2ccccc2-3)cc1 | – | 14.6 µM (active)
O=C(N/N=C/c1ccc([N+](=O)[O-])o1)c1cn2ccc3ccccc3c2n1 | 3.73% | –
CCCCN(CCCC)c1ccc(/C=C/c2ccnc3ccccc23)cc1 | – | 16.4 µM (active)
CCCCCCc1cc2cc(-c3nnc(-c4ccccc4OC)o3)c(=O)oc2cc1O | – | 7.04 µM (active)
COc1ccc(OC)c(NC(=O)c2cc(-c3cc(C)cc(C)c3O)n[nH]2)c1 | -1.73% | –
C=CCOc1c(Cl)cc(C(=S)N2CCCC2)cc1OCC | – | 15.8 µM (active)
O=C(NC1C/C(=N/O)c2cc3c(cc21)OCO3)C(F)(F)F (stereo unspecified) | -1.11% | –

SMILES | max response | Potency
Cc1ccc(N2C(=O)[C@@H]3[C@H](C2=O)[C@H]2C=C(C(=O)c4ccccc4)C=CN2[C@@H]3C(=O)c2ccc(Cl)cc2)cc1 | -6.73% | –
CC1=Nc2ccc(C)cc2/C1=C/c1c(N)n2oc(C)cc2nc1=O | – | 16.4 µM (active)
Nc1cccc(CCc2nc3cc4ccccc4cc3[nH]2)c1 | – | 4.98 µM (active)
O=C1N/C(=N\N=C\c2ccco2)SC1Cc1ccccc1[N+](=O)[O-] (stereo unspecified) | -1.06% | –
Cc1ccc2ccc3c(c2n1)NS(=O)(=O)c1ccc(C(F)(F)F)cc1-3 | – | 11.6 µM (active)
CCCCN(CCC(=O)O)c1ccc(/C=C/c2ccnc3ccccc23)cc1 | – | 18.4 µM (active)
C=CCN1C(=O)/C(=C2/Sc3ccc(OC)cc3N2C)SC1=Nc1cccc(O)c1 | – | 18.4 µM (active)
Cc1cc(C)c[n+](-c2nc3ccccc3nc2[N-]S(=O)(=O)c2ccc(Br)s2)c1 | – | 23.1 µM (active)
O=[N+]([O-])c1ccc(C2=NN(c3ccccc3)C(c3ccco3)C2)cc1 (stereo unspecified) | – | 0.498 µM (active)
COc1ccc(C(=O)/C=C/Nc2ccc([N+](=O)[O-])cc2C)c(OC)c1 | – | 23.1 µM (active)
c1ccc2c(c1)Cc1cc3ccccc3nc1-2 | – | 1.64 µM (active)
CN1C(=S)N(c2cccnc2)C(=O)/C1=C\c1ccc(N(C)C)cc1 | – | 11.2 µM (active)
CC(/C=N/NC(=O)c1cc(-c2ccccc2)nc2ccccc12)=C\c1ccco1 | – | 2.23 µM (active)
S=C(Nc1ccccc1)N1CCn2c1nc1ccccc12 | -19.9% | –
COc1ccc(CN(C(C)=O)c2cccc(C)c2C)cc1 | – | 17.7 µM (active)
O=c1c2cc3ccccc3n2cnn1Cc1ccccc1F | – | 12.5 µM (active)
CN(C)c1ccc(/C=N/N(CCO)C2=NS(=O)(=O)c3ccccc32)cc1 | -24.9% | –
Cc1c(=O)n(OCc2ccc(Cl)cc2)c2ccccc2[n+]1[O-] | -2.47% | –
Cc1ccc(Cn2nnc3c(=O)n(CC(=O)NCc4ccccc4)cnc32)cc1 | – | 8.86 µM (active)
